This is an account of results in PubChem BioAssay (NCI).

Each structure is given as a SMILES string. This is part of a sample that, as a whole, favours compounds with a hit. Of some 79,000 tested, about 15% had one in any assay. Values without a mark were called inactive. Active and inactive are the calls of the source. No stated cut-off is given here; in the data, active means growth inhibition above about 70%; inactive means the rest.

The nature of the test: NCI Yeast Anticancer Drug Screen. Data for the rad52 strain (AID 147).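 Further: 0% = growth of vehicle-treated control cultures.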 The conditions noted are these: S. cerevisiae rad52 mutant growth inhibition, stronger effect = higher value. The procedure: Growth inhibition of yeast strains with defined genetic alterations is measured as a screen for potential anti-cancer activity. Selected strains with alterations in DNA damage repair or cell cycle control were exposed to compounds and growth inhibition was measured relative to vehicle treated controls. The strain used in this assay is rad52

With `CC(C)CCC[C@@H](C)[C@H]1CC[C@H]2[C@@H]3CC[C@H]4C[C@H](N)CC[C@]4(C)[C@H]3CC[C@]12C`, the growth inhibition (at 1.2 µM) was -2%; the growth inhibition (at 3.7 µM) is 2%; the growth inhibition (at 11.0 µM) was -3%; the growth inhibition (at 33.0 µM) is -7%; the growth inhibition (at 100.0 µM) is -6%.

Turning to `COc1ccccc1/C=C\C(=O)C1COCN1` (stereo not given), the growth inhibition (at 1.2 µM) is 4%; the growth inhibition (at 3.7 µM) was 14%; the growth inhibition (at 11.0 µM) is 25%; the growth inhibition (at 33.0 µM) is 71% (active); the growth inhibition (at 100.0 µM) is 99% (active).

As to `CCN(CC)CC(=O)c1ccc2cc(Cl)c3ccccc3c2c1`, the growth inhibition by setting is: (at 1.2 µM) 14%; (at 3.7 µM) 30%; (at 11.0 µM) 99% (active); (at 33.0 µM) 98% (active); (at 100.0 µM) 98% (active).

In the case of `CC(C)NCCCNc1c2ccccc2nc2cccc([N+](=O)[O-])c12`, the growth inhibition (at 1.2 µM) was 93% (active); the growth inhibition (at 3.7 µM) is 96% (active); the growth inhibition (at 11.0 µM) is 97% (active); the growth inhibition (at 33.0 µM) was 97% (active); the growth inhibition (at 100.0 µM) is 97% (active).

`CC(C)N(CCCNc1c2ccccc2nc2cccc([N+](=O)[O-])c12)C(C)C`: the growth inhibition by setting is: (at 1.2 µM) 51%; (at 3.7 µM) 87% (active); (at 11.0 µM) 95% (active); (at 33.0 µM) 97% (active); (at 100.0 µM) 98% (active).

As to `O=NC1c2cccc3cccc(c23)C1N=O` (stereo not given), the growth inhibition runs as follows: (at 1.2 µM) 14%; (at 3.7 µM) 33%; (at 11.0 µM) 75% (active); (at 33.0 µM) 90% (active); (at 100.0 µM) 94% (active).

In the case of `CC(C)OC(=O)NNc1cccc(Cl)c1`, the growth inhibition runs as follows: (at 1.2 µM) 1%; (at 3.7 µM) 10%; (at 11.0 µM) 57%; (at 33.0 µM) 96% (active); (at 100.0 µM) 97% (active).

Consider `CC(CN(C)C)C(=O)/C=C/c1ccc(Cl)c(Cl)c1` (stereo not given), for which the growth inhibition reads like this: (at 1.2 µM) 7%; (at 3.7 µM) 15%; (at 11.0 µM) 29%; (at 33.0 µM) 73% (active); (at 100.0 µM) 95% (active).
